Inhibition data for three compounds are collected here from PubChem BioAssay.

SMILES strings stand for the structures. Unmarked numbers belong to inactive results. The source made the active and inactive calls. Unless noted, no stated cut-off is given here; in the data, active means inhibition above about 44%; inactive means the rest.

Assay [1] concerns the target Nuclear receptor coactivator 3 (Homo sapiens) (UniProt Q9Y6Q9). In words: NCOA3 GAL4-fusion reporter inhibition – cell-based, luminescence, quadruplicate, confirmation (AID 588792;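 active means mean inhibition over 43.08%, the solvent-only control mean plus 3 SD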;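 further: 0% = DMSO treated cells and 100% = gossypol at 36 µM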). Particulars: HEK293 GAL4-SRC3 luciferase reporter, at 3.6 µM, active compounds read high. (In general: A reporter such as luciferase makes a cellular process visible.)
Assay [2] relates to transactivating tegument protein VP16 (Human herpesvirus 1), Gal4-VP16 luciferase reporter. In words: repression of VP16-driven luciferase reporter – cell-based, luminescence, high throughput, counter-screen for SRC3 inhibitor project (AID 588794; in the data active means inhibition above about 30%). Conditions: mammalian cells, at 3.6 µM, active compounds read high.
Assay [3] deals with Nuclear receptor coactivator 1 (Homo sapiens) (UniProt Q15788). In words: NCOA1 GAL4-fusion reporter inhibition – cell-based, luminescence, quadruplicate, confirmation (AID 588820;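 active means mean inhibition above 46.68%, the untreated control wells mean plus 3 SD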;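 further: 0% = DMSO wells and 100% = gossypol 36 µM treated wells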). Particulars: HEK293 GAL4-SRC1 luciferase reporter, at 3.6 µM, active compounds read high.
The nature of assay [4]: repression of VP16-driven luciferase reporter – cell-based, luminescence, high throughput, counter-screen for SRC1 inhibitor project (AID 588824; in the data active means inhibition above about 25%). Conditions: cell-based VP16 transactivation luciferase luminescence; at 3.6 µM; active compounds read high.
Assay [5] can be described thus: StAR promoter reporter inhibitors, counter-screen for LRH-1 inverse agonist project, cell-based, luminescence, high throughput (AID 651611; in the data active means inhibition above about 28%). Conditions: StAR promoter luciferase reporter counterscreen, at 3.6 µM, active compounds read high. A general note: A counterscreen serves to expose hits that act by an unwanted route or on another target.
Assay [6] addresses Nuclear receptor subfamily 5 group A member 2 (Homo sapiens) (UniProt O00482). Nature of the assay: NR5A2 activity suppression in reporter cells – cell-based, luminescence, confirmation (AID 651613; in the data active means inhibition above about 42%;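 further: HEK293T cells co-transfected with LRH-1 and StAR promoter luciferase reporter; 0% = vehicle wells and 100% = parental cells lacking receptor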). Conditions: cell-based LRH-1 luciferase reporter, inverse agonism; at 3.6 µM; active compounds read high.
Assay [7] has as its target Steroidogenic factor 1 (Homo sapiens) (UniProt Q13285). Nature of the assay: inverse agonism at SF1 nuclear receptor – cell-based, luminescence, high throughput, counter-screen for LRH-1 inverse agonist project (AID 651614).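 Further: cells cotransfected with StAR promoter reporter and SF1 expression vector; 0% = vehicle on cells with receptor and 100% = vehicle on cells lacking receptor.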 Conditions: cell-based SF1 luciferase reporter, at 3.6 µM, active compounds read high.
Assay [8] is described as follows: compounds suppressing VP16-driven luciferase signal – cell-based, luminescence, high throughput, counter-screen for LRH-1 inverse agonist project (AID 651615; in the data active means inhibition above about 33%). Conditions: Gal4-VP16 luciferase reporter cells, at 3.6 µM, active compounds read high.
Assay [9] has as its system transactivating tegument protein VP16 (Human herpesvirus 1). Nature of the assay: compounds suppressing VP16-driven luciferase signal – cell-based, luminescence, single concentration, counter-screen for SRC2 inhibitor project (AID 652007; in the data active means inhibition above about 36%). Particulars: cell-based VP16 transactivation luciferase reporter, at 8.9 µM, active compounds read high.
Assay [10] addresses Nuclear receptor coactivator 2 (Homo sapiens) (UniProt Q15596). In words: inhibition of GAL4-SRC2 driven luciferase expression – cell-based, luminescence, HEK293, triplicate, confirmation (AID 652008;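 active means mean inhibition above 46.5%, the solvent-only control mean plus 3 SD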;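 further: 0% = DMSO-treated cells and 100% = Gossypol at 36 µM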). Particulars: HEK293 GAL4-SRC2 luciferase reporter, at 8.9 µM, active compounds read high.

Nuclear receptor coactivator 3 (Homo sapiens), sequence (Q9Y6Q9 whole entry, looked up, the tested form may be a part): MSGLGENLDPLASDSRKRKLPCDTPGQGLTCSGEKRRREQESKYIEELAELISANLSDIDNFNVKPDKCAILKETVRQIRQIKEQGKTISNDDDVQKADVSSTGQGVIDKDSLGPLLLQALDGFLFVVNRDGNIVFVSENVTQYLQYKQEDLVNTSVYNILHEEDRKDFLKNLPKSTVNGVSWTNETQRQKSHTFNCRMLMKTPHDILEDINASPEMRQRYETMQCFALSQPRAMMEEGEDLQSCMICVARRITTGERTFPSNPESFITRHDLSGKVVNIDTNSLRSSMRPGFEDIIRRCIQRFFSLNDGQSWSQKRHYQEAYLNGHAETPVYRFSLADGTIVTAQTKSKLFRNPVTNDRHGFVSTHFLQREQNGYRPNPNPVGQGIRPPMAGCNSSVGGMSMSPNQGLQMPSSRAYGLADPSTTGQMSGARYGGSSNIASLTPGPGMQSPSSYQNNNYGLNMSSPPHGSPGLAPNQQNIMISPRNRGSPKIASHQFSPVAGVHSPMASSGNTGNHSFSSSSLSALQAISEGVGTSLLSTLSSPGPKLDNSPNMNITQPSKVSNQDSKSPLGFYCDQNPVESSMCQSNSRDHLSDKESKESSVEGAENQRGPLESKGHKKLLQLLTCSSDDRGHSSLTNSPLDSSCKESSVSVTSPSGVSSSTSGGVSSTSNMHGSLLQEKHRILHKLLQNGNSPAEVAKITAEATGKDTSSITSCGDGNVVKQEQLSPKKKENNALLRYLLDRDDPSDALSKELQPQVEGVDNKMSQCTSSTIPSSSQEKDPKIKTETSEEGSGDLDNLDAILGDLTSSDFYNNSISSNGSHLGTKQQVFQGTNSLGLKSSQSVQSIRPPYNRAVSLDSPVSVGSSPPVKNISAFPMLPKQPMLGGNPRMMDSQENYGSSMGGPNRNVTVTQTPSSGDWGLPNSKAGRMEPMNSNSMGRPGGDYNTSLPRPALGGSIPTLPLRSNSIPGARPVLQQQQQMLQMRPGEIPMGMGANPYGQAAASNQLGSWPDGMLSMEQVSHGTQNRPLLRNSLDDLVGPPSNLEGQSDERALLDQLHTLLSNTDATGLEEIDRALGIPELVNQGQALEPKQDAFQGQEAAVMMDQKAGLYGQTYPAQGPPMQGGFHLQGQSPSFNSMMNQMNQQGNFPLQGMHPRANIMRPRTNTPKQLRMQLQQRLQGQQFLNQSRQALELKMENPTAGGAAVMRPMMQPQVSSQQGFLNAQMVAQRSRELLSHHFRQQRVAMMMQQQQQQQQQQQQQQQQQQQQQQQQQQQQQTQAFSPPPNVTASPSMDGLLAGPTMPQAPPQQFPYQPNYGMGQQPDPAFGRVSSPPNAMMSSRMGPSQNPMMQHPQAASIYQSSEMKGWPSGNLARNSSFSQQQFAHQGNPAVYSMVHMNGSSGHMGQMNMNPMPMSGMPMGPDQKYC
Steroidogenic factor 1 (Homo sapiens), sequence (Q13285 whole entry, looked up, the tested form may be a part): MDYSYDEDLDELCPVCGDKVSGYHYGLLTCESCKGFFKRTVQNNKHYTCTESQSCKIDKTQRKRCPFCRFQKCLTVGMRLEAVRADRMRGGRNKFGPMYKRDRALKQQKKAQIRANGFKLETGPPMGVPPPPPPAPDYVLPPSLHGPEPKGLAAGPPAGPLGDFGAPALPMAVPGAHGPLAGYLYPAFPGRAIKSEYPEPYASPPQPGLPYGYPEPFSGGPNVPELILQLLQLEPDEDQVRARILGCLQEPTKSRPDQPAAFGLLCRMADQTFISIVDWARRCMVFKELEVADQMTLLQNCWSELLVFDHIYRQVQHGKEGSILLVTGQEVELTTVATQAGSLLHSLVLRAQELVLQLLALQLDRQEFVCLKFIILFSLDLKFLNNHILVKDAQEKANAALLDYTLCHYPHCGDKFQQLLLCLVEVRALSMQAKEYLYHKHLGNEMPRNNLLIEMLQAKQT
Nuclear receptor subfamily 5 group A member 2 (Homo sapiens), sequence (O00482 whole entry, looked up): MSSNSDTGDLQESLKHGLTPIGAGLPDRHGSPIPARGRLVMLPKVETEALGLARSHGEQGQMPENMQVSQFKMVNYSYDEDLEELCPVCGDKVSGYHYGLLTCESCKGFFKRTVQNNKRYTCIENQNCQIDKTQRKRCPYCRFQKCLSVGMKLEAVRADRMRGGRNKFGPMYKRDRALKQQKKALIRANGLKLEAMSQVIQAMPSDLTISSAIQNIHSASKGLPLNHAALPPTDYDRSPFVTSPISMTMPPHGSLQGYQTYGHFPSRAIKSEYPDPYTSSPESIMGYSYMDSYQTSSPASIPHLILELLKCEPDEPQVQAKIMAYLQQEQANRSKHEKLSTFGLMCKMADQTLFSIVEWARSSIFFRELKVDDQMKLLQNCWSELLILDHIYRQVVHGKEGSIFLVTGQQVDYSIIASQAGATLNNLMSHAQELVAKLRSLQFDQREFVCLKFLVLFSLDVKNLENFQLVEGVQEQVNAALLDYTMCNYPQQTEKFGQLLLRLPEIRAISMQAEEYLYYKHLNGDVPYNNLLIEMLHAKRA
Nuclear receptor coactivator 2 (Homo sapiens), sequence (Q15596 whole entry, looked up, the tested form may be a part): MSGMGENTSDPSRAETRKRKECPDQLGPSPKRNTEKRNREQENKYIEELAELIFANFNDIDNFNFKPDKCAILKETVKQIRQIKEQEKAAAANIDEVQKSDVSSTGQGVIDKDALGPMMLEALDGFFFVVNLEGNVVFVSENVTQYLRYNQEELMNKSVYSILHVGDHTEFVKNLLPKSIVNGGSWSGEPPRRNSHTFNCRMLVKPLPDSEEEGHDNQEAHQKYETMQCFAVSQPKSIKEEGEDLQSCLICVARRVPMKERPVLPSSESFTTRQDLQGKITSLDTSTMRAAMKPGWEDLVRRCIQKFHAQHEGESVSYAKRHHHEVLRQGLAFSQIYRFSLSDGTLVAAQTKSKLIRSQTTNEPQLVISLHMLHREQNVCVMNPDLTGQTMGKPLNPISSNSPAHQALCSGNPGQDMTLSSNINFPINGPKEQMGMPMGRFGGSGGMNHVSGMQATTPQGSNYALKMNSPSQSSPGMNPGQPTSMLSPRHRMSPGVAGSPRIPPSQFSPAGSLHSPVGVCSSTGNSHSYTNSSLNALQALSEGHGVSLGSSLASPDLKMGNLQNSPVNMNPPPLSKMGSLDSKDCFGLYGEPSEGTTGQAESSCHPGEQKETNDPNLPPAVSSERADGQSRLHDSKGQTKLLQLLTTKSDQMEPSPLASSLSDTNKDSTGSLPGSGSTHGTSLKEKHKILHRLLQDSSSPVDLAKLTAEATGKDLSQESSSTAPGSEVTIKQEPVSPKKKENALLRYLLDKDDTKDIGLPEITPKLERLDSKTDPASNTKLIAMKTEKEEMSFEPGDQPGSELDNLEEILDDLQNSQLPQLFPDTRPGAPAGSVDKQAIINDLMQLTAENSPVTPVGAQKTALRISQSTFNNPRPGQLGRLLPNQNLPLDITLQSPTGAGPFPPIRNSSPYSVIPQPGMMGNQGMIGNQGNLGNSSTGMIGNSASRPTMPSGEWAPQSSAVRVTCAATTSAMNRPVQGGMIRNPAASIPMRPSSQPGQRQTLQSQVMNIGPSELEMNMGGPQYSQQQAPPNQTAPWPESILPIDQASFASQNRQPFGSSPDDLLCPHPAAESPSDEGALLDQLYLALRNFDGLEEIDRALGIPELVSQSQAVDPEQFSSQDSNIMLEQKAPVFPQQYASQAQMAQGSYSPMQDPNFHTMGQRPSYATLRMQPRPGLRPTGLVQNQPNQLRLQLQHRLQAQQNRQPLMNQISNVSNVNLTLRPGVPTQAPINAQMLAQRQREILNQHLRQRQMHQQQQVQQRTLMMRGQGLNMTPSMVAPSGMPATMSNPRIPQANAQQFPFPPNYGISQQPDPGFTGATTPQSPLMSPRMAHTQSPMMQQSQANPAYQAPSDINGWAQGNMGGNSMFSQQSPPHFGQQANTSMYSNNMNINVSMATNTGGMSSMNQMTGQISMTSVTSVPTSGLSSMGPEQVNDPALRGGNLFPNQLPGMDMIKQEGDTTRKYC

One may read the inhibition as the drop in the measured response relative to a control, in per cent. In the case of `CNc1cccnc1C=NNC(N)=S`, the inhibition in [1] is 71.3% (active); in assay [2], 40.5% (active); in [3], 58.5% (active); in assay [4], 17.9%; in [5], 25.3%; in assay [6], 57.8% (active). Further, the inhibition in assay [7] was 52.1% (active); in [8] it was 30.4%; in [9] it was -4.08%; in assay [10], 9.84%.

Turning to `Cc1cc(C(=O)CSc2nc3ccccc3[nH]2)c(C)n1CC1CCCO1` (stereo not given), the inhibition is 5.02% in assay [1]; 30.5% (active) in assay [2]; -86.8% in assay [3]; -6.65% in assay [4]; -34.6% in assay [5]; -80.8% in assay [6]. In addition, the inhibition in [7] is -1.87%; in [8] it was 32.9% (active); in [9], 31.5%; in assay [10] it was 50.9% (active).

Turning to `Cc1nn(-c2ccccc2Cl)c(Cl)c1/C=N/Nc1nc2ccccc2s1`, the inhibition in [1] was 64.1% (active); in [2], 73.5% (active); in assay [3], 48.1% (active); in assay [4], 57.4% (active); in assay [5] it was 82.7% (active); in assay [6], 21.8%. Also, the inhibition in [7] was 73.5% (active); in assay [8], 58.5% (active); in [9], 82.7% (active); in assay [10], 91.7% (active).
